An excerpt weighted towards active compounds, which were near 22% of everything screened.
F-actin modifier = modifiers of F-actin cytoskeleton organization, primary screen, imaging, HUVEC, phalloidin staining, high-content imaging | HUVEC TNFa F-actin phalloidin imaging | inhibition, % at 2 µM | 91,000 compounds, 0.18% hits;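 active = inhibition above the batch mean plus 3 SD and confirmed as a hit by visual image inspection, cut at about 30% in these data, passing the limit was not always enough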
E-sel TNF inh = E-selectin induction blockers in HUVEC – imaging, immunofluorescence, high content, primary screen | 120,000 compounds, 0.71% hits | inhibition, % at 2 µM | AID 1246, 2008 | HUVEC TNFa-induced E-selectin immunofluorescence;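 active = inhibition above the batch mean plus 3 SD, and confirmed as a hit on visual image review, cut at about 43% in these data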;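 note: 0% = TNF-stimulated DMSO wells and 100% = unstimulated control wells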
CYP2C9 inh = blockers of cytochrome P450 2C9 activity – biochemical, luminescence, ADME assay, primary screen. P11712. AID 777, 2007. CYP2C9 Supersomes, luciferin-H conversion. 96,000 compounds, 20% hits. inhibition, % at 5 µM;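 active = blocking of liver enzyme CYP2C9 beyond about 50% at 5 µM, limit read from the data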
Target sequence (P11712 whole entry, looked up): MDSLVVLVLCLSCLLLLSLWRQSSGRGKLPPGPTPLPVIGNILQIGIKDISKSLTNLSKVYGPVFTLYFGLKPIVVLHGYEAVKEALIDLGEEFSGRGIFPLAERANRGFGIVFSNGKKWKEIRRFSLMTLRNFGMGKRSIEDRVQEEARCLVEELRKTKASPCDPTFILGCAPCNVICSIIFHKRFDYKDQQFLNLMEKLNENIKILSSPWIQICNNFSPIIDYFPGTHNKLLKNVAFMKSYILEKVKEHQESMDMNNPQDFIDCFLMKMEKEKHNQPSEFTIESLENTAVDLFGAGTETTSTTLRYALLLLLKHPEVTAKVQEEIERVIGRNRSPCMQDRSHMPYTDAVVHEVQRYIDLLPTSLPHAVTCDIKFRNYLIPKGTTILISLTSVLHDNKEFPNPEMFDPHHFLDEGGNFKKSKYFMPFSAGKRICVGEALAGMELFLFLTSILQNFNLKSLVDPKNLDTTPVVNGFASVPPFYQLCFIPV
CYP2C9 act = human CYP2C9 activators, primary screen, biochemical, luminescence. 96,000 compounds, 1.4% hits. recombinant CYP2C9, luciferin-H conversion; active compounds read high; factor 1 = untreated enzyme, 0 = blocked. activation factor at 5 µM. AID 1024, 2008. Cytochrome P450 2C9 (Homo sapiens), P11712;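 active = activation factor of 2 or more for CYP2C9 at a 5 µM dose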;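 note: 0 = sulfaphenazole-blocked wells and 1 = vehicle-only wells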
CYP2C19 act = human CYP2C19 activators, primary screen, biochemical, luminescence; Cytochrome P450 2C19 (Homo sapiens), P33261; recombinant CYP2C19, luciferin-H EGE luminescence; active compounds read high; 0 = fully inhibited enzyme, 1 = untreated enzyme; activation factor at 5 µM; 96,000 tested, under 10 active;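 active = activation factor of at least 2 at 5 µM in the primary screen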;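 note: 0 = wells with 2.5 mM tranylcypromine and 1 = vehicle-only wells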
CYP2C19 inh = blockers of cytochrome P450 2C19 activity – biochemical, luminescence, ADME assay, primary screen; P33261; CYP2C19 Supersomes, luciferin-H EGE luminescence, 30 min; inhibition, % at 5 µM; 96,000 compounds, 21% hits;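 active = CYP2C19 inhibition above a set limit at 5 µM in the primary screen, cut at about 50% in these data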;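 note: plate controls were negative control wells for no effect and 2.5 mM tranylcypromine positive control for full effect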
Numbers without * were called inactive; . = not tested or not shown.

SMILES	F-actin modifier	E-sel TNF inh	CYP2C9 inh	CYP2C9 act	CYP2C19 act	CYP2C19 inh
CN=C(NC(=O)Nc1c(C)cccc1C)NC(=O)Nc1c(C)cccc1C	.	13.4	.	.	.	.
O=C1C2C3c4ccccc4C(c4ccccc43)C2C(=O)N1c1nc(-c2ccccc2)cs1 (configuration not stated)	-10.9	-60.5	62.0*	0.4	0.8	23.9
Cn1c(=NC(=O)CSCC(=O)N2CCCC2)sc2ccccc21	-5.3	16.4	-10.1	1.1	0.7	27.4
Cc1ccc(S(=O)(=O)N(c2ccccc2)C2CCS(=O)(=O)C2)cc1 (configuration not stated)	13.7	5.8	-22.3	1.2	1.1	-11.7
Cc1nc(NC(=O)C2CC2)sc1C(=O)N(C)C	-3.7	14.7	.	.	.	.
Cn1nnnc1SCC(=O)N1CCN(c2ccc(Cl)cc2)CC1	2.8	21.2	25.8	0.7	1.1	-11.4
O=C(c1ccco1)N1CCN(c2nnc(-c3ccccc3)c3ccccc23)CC1	5.5	-30.4	4.4	1	0.4	58.0*
CCn1c(SCC(=O)NCCOC)nc2sc(C)c(C)c2c1=O	-5.2	5.8	-11.7	1.1	1.1	-8.9
Cc1cccc(N2CCN(C(=O)CN3CCOc4ccccc43)CC2C)c1 (configuration not stated)	-16.0	-5.5	53.9*	0.5	0.1	93.7*
O=S(=O)(Cc1nc2ccccc2s1)c1ccccc1	0.9	-4.4	-125.3	2.3*	0.6	44.4
Cc1c(NC(C)c2ccccc2O)c(=O)n(-c2ccccc2)n1C (configuration not stated)	-6.5	21.7	9.9	0.9	0.5	48.4
Nc1nnc(SCC(=O)OCC(=O)Nc2ccccc2F)s1	.	-1.8	.	.	.	.
COc1ccc(NC(=O)N(CCCN2CCOCC2)Cc2cccnc2)c(OC)c1	-7.3	60.9*	.	.	.	.
COc1ccc(C(c2c(O)ccc3ccccc23)N2CCOCC2)c(OC)c1 (configuration not stated)	1.2	.	92.7*	0.1	0.1	86.9*
Cc1nn(CC(=O)NCCc2ccccc2)c(C)c1[N+](=O)[O-]	.	-5.4	.	.	.	.
CC(=O)NC1(c2ccccc2)CCN(Cc2nnnn2C(C)(C)C)CC1	.	.	31.5	0.7	0.3	66.9*
CN(C)c1nc(OCCNC(=O)Nc2ccccc2)nc(N2CCOCC2)n1	-10.0	3.9	80.0*	0.2	0.5	53.2*
CCn1c(CSc2nnc(-c3ccc4c(c3)OCO4)o2)nc2cc(S(=O)(=O)N(C)C)ccc21	.	-36.4	81.1*	0.2	0.2	82.7*
O=C(Nc1ccccc1)c1ccc(N2CCN(c3ccccc3)CC2)c(S(=O)(=O)N2CCOCC2)c1	9.0	9.5	76.5*	0.2	0.4	58.2*
CCC(C)NC(=O)C1c2ccccc2C(=O)N1Cc1ccccc1OC (configuration not stated)	.	-35.8	28.8	0.7	0.9	13.6
CC(C)NC(=O)c1onc(CSc2ccccc2F)c1C(=O)O	4.0	-4.1	38.3	0.6	0.9	9.5
CC(C)(C)NC(=O)C[n+]1ccc(C(N)=O)cc1	.	-12.3	.	.	.	.
COc1ccc(C(NC(=O)C(C)C)c2c(O)ccc3ccccc23)cc1 (configuration not stated)	.	-0.1	.	.	.	.
CCOC(=O)N1CCN(Cc2nc3c(c(=O)n(C)c(=O)n3C)n2Cc2cccc(C)c2)CC1	-0.4	.	67.4*	0.3	0.1	85.6*
COC(=O)CCC(NC(=O)c1cc(C)oc1C)C(=O)OC (configuration not stated)	2.0	-5.3	.	.	.	.
SMILES	F-actin modifier	E-sel TNF inh	CYP2C9 inh	CYP2C9 act	CYP2C19 act	CYP2C19 inh
O=C(O)CCN1C(=O)/C(=C\c2ccc(-c3nc4ccccc4s3)o2)SC1=S	-15.6	1.6	26.1	0.7	1	-3.5
COc1ccc(C2(C(=O)NC3CCCCC3)CCOCC2)cc1OC	19.1	-45.5	1.6	1	0.9	14.8
C/C(=N\NC(=O)c1cccc(S(=O)(=O)Nc2ccccc2Cl)c1)c1ccc(-n2ccnc2)cc1	11.1	-20.9	100.0*	0	0	99.1*
COc1ccccc1CNC(=O)c1ccc(OCc2c(C)noc2C)c(OC)c1	12.9	4.1	42.1	0.6	0.9	13.7
O=C(CNC(=O)OCc1ccccc1)NCC(=O)N1CCCC1C(=O)OCc1ccccc1 (configuration not stated)	-6.6	-7.3	5.0	0.9	1	-0.5
CCOC(=O)c1c(N)n(CCOC(=O)c2cccs2)c2nc3ccccc3nc12	-27.9	7.3	84.5*	0.2	0.1	85.1*
COc1cccc(NC(=O)CCN2CCN(c3ccccc3F)CC2)c1	10.4	-15.1	33.0	0.7	0.6	37.9
COc1ccc(S(=O)(=O)Cc2ccc(C(=O)NC3CC3)o2)cc1	4.5	1.1	-124.0	2.2*	0.8	16.0
O=C(CSc1nc2nc(-c3cccs3)cc(C(F)(F)F)c2c(=O)[nH]1)NCc1ccco1	-7.4	6.6	72.5*	0.3	0.9	6.2
CC(C)n1nc(C(=O)NCCc2ccc(S(N)(=O)=O)cc2)c2ccccc2c1=O	15.2	6.7	62.7*	0.4	0.9	9.2
Cc1ccc(Sc2c(CO)c(-c3ccccc3)nn2C)cc1	.	-33.4	.	.	.	.
CC(NCC(O)COCc1ccc(Cl)cc1)c1ccccc1 (configuration not stated)	.	7.6	.	.	.	.
CC(C)COC(=S)Nc1ccccc1	-26.4	-4.6	23.2	0.8	0.2	77.8*
COC(=O)c1cn(NC(=O)c2cccc(N(C)C)c2)c(=O)c2ccccc12	-9.5	-21.5	26.7	0.7	0.9	5.8
CCOC(=O)C1=C(N2CCCCC2)c2cc3c(n2C1=O)CCCC3	3.3	.	24.1	0.8	0.9	11.5
CCc1ccccc1NC(=O)CSc1nnc([C@H](CCSC)NC(=O)OC(C)(C)C)o1	-12.9	5.9	64.9*	0.4	0.5	50.7*
CC1=[N+]([O-])C(N2CCOCC2)C(O)(c2ccccc2)C1 (configuration not stated)	-1.9	-8.6	-4.2	1	1	2.6
Cc1onc(-c2ccccc2Cl)c1C(=O)Nc1ccc(F)c(F)c1	-45.1	.	69.6*	0.3	0.1	89.5*
CCC(=O)N/C(=N/c1nc(C)cc(C)n1)Nc1ccc(OC)cc1	-10.6	-5.6	.	.	.	.
O=C(c1ccco1)N1CCN(C(=O)c2cc3c(=O)oc4ccccc4c3s2)CC1	22.6	.	61.0*	0.4	0.7	27.1
COc1ccccc1CNC(=O)c1c(-c2ccccc2)nn(-c2ccccc2)c1C	16.2	-10.0	27.8	0.7	0.5	48.3
Cc1ccc(CNc2nc(N)c([N+](=O)[O-])c(Nc3cccc(F)c3)n2)cc1	2.0	-0.2	65.2*	0.3	0.5	50.0*

Compound activity (PubChem)
